In general, Inhibition refers to how much of the control response was suppressed. Read a low Inhibition as a response near the control.

Each structure is given as a SMILES string.

Holding throughout (type): functional
The test system of experiment [1] is Plasmodium falciparum. Briefly: GSK_TCMDC: Inhibition of Plasmodium falciparum 3D7 in whole red blood cells, using parasite LDH activity as an index of growth. Test compounds present at 2uM.
For experiment [2], the system named is Plasmodium falciparum. The experiment is described as follows: GSK_TCMDC: Inhibition of Plasmodium falciparum Dd2 in whole red blood cells, using parasite LDH activity as an index of growth. Test compounds present at 2uM.
The next experiment has as its system HepG2. The experiment is described as follows: GSK_TCMDC: Percent inhibition of human HepG2 cell line. Test compounds present at 10uM.

On to `O=C(NC1CCN(c2ccnc3ccccc23)C1)c1cccc(C(F)(F)F)c1.O=C(O)C(F)(F)F` (stereo not given), for which the Inhibition with Plasmodium falciparum [1] was determined as 94%; in the experiment with Plasmodium falciparum [2], 86%; with HepG2, 28%.

For the compound `O=C(O)C(F)(F)F.c1cc(CN2CCCCC2)cc(-c2csc(-c3nc4ccccc4[nH]3)c2)c1`, the Inhibition with Plasmodium falciparum [1] stood at 90%; in the experiment on Plasmodium falciparum [2], 16%; with HepG2, 26%.

`O=C(NCc1cccc(F)c1)Nc1ccc(-c2ccc(-c3nc4cc(C(F)(F)F)ccc4[nH]3)cc2)cc1`: the Inhibition was determined as 100% with Plasmodium falciparum [1], 24% in the experiment on Plasmodium falciparum [2] and 46% with HepG2.

On to `Cc1cc(Nc2ccc(C)c(C)c2)n2nc(C)nc2n1`, for which the Inhibition with Plasmodium falciparum [1] amounted to 95%; with Plasmodium falciparum [2], 45%; in the experiment with HepG2, 10%.

On to `CCCCCCCc1c(C)nc2ccccc2c1O`, for which the Inhibition worked out at 98% with Plasmodium falciparum [1], 96% with Plasmodium falciparum [2] and 0% in the experiment on HepG2.

On to `Nc1nc(N)c2c(ccc3c2ccn3Cc2ccccc2)n1`, for which the Inhibition with Plasmodium falciparum [1] was found to be 96%; in the experiment with Plasmodium falciparum [2] it was 94%; with HepG2, 64%.

Regarding `O=C(NC1CC1)c1ccc(N2CCC(COc3cccc(F)c3)CC2)nc1`, the Inhibition is 89% in the experiment on Plasmodium falciparum [1], 88% with Plasmodium falciparum [2] and 0% in the experiment on HepG2.

Consider `CC1(C)CCCN(C(=O)c2cccc(-n3nc(-c4ccc(Cl)cc4)cc3N)c2)C1`, for which the figures for the Inhibition in the experiment on Plasmodium falciparum [1], with Plasmodium falciparum [2] and in the experiment with HepG2 were 100%, 98% and 13%, respectively.

Regarding `COc1ccc(-c2nnc(Sc3ccc(C#N)c([N+](=O)[O-])c3)n2CC(C)C)cc1`, the Inhibition with Plasmodium falciparum [1] was 97%; in the experiment with Plasmodium falciparum [2] it was 78%; with HepG2 it was 3%.

In the case of `Fc1ccc(-c2nc(NCc3cccc(C(F)(F)F)c3)nn2-c2cccc(C(F)(F)F)c2)cc1C(F)(F)F`, the Inhibition is 90% with Plasmodium falciparum [1], 58% with Plasmodium falciparum [2] and 2% in the experiment on HepG2.

With `O=c1ccc(-c2nc3cc(Cl)c(Cl)cc3n2Cc2ccc(Cl)cc2Cl)c[nH]1`, the Inhibition in the experiment on Plasmodium falciparum [1] worked out at 88%; in the experiment with Plasmodium falciparum [2] it was 67%; in the experiment on HepG2, 0%.

Take `Cc1ccccc1C1CCN(C2CCC(NC(=O)/C=C/c3c(F)ccc(F)c3F)CC2)CC1` (stereo not given): the Inhibition in the experiment on Plasmodium falciparum [1] was 82%; in the experiment on Plasmodium falciparum [2] it was 33%; in the experiment on HepG2, 37%.

`O=C(Cc1cccc(Cl)c1)Nc1cccc(-c2c[nH]c3nc(Nc4ccccc4)ncc23)c1.O=C(O)C(F)(F)F`: the Inhibition with Plasmodium falciparum [1] is 99%; in the experiment on Plasmodium falciparum [2], 70%; with HepG2, 5%.

Turning to `COC(=O)c1cccc(NC(=O)NC2CCN(c3ccnc(NCc4ccc(F)cc4)n3)CC2)c1`, the Inhibition with Plasmodium falciparum [1] came to 93%; in the experiment on Plasmodium falciparum [2], 39%; with HepG2 it was 29%.

`CN(C)c1ccc(CN2CCC(CNC(=O)c3cc(-c4ccccc4Cl)cs3)C2)cc1.O=C(O)C(F)(F)F` (stereo not given): the Inhibition stood at 91% with Plasmodium falciparum [1], 5% in the experiment on Plasmodium falciparum [2] and 29% in the experiment on HepG2.

In the case of `O=C1Nc2ccccc2/C1=N/NC(=S)N1CCOCC1`, the Inhibition came out at 95% with Plasmodium falciparum [1], 75% in the experiment on Plasmodium falciparum [2] and 51% with HepG2.

Consider `CC1(C)N=C(N)N=C(N)N1OCCCOc1cc(Cl)c(Cl)cc1Cl.Cl`, for which the figures for the Inhibition in the experiment with Plasmodium falciparum [1], in the experiment with Plasmodium falciparum [2] and with HepG2 were 95%, 95% and 60%, respectively.

For `N#Cc1cnc(Nc2ccc(Oc3ccccc3)cc2)nc1Nc1cccc(S(N)(=O)=O)c1`, the Inhibition in the experiment with Plasmodium falciparum [1] was 96%; with Plasmodium falciparum [2], 86%; in the experiment with HepG2, 74%.

`CN(C)CCOc1cc(NC(=O)Nc2ccc3c(c2)CCCC3=O)ccc1I`: the Inhibition turned out to be 94% in the experiment on Plasmodium falciparum [1], 31% in the experiment on Plasmodium falciparum [2] and 29% in the experiment with HepG2.

Take `Cc1cc(N2CCCC2)nc(Nc2ccc(NC(=O)C(C)Oc3ccccc3)cc2)n1` (stereo not given): the Inhibition with Plasmodium falciparum [1] turned out to be 100%; with Plasmodium falciparum [2], 58%; with HepG2 it was 42%.

In the case of `Cl.O=S(=O)(Nc1cc2c(cc1OCCCN1CCCCC1)CCNCC2)c1ccc(-c2ccc(Cl)cc2)cc1`, the Inhibition in the experiment on Plasmodium falciparum [1] came out at 100%; in the experiment with Plasmodium falciparum [2] it was 19%; in the experiment on HepG2, 77%.

As to `CN(C)CCOc1ccc(N2CCN(CCCCNC(=O)c3ccc(/C=C/c4cc(Cl)cc(Cl)c4)cc3)CC2)cc1`, the results for the Inhibition in the experiment with Plasmodium falciparum [1], in the experiment on Plasmodium falciparum [2] and in the experiment on HepG2 were 98%, 84% and 97%, respectively.

With `O=C(Nc1ccc(Cl)cc1F)N[C@H]1CCN(CCCCCNC(=O)C2CC2c2ccc(Cl)c(Cl)c2)C1` (stereo not given in full), the Inhibition came to 87% in the experiment with Plasmodium falciparum [1], 0% in the experiment on Plasmodium falciparum [2] and 29% in the experiment with HepG2.

`O=C(/C=C/c1ccc(Cl)c(Cl)c1)NCCCCCCN1CCCN(C(=O)Nc2cc(F)cc(F)c2)CC1`: the Inhibition stood at 99% in the experiment on Plasmodium falciparum [1], 0% in the experiment on Plasmodium falciparum [2] and 25% in the experiment with HepG2.

With `CN1CCCC(CN2CCN(Cc3ccc(-c4ccc(-c5nc6ccccc6[nH]5)cc4)cc3)CC2)C1.O=C(O)C(F)(F)F` (stereo not given), the Inhibition is 100% in the experiment with Plasmodium falciparum [1], 100% in the experiment with Plasmodium falciparum [2] and 69% in the experiment on HepG2.

On to `CCN(CC)CCN(Cc1ccc(-c2ccc(C(F)(F)F)cc2)cc1)C(=O)Cn1c(CCc2cc(F)ccc2F)nc(=O)c2ccccc21.O=C(O)C(O)C(O)C(=O)O`, for which the Inhibition worked out at 98% with Plasmodium falciparum [1], 52% in the experiment on Plasmodium falciparum [2] and 42% in the experiment on HepG2.

Regarding `Fc1cccc(C=NNc2ccnc3cc(Cl)ccc23)c1`, the values for the Inhibition in the experiment with Plasmodium falciparum [1], in the experiment with Plasmodium falciparum [2] and in the experiment with HepG2 were 99%, 91% and 6%, respectively.

For `O=C(NCCc1ccccc1)[C@H](Cc1ccccc1)Nc1ccnc(NCC2CCCCC2)n1.O=C(O)C(F)(F)F`, the Inhibition is listed as 86% in the experiment with Plasmodium falciparum [1], 53% in the experiment with Plasmodium falciparum [2] and 11% with HepG2.

On to `CCCCCn1c(Sc2ccc(C#N)c([N+](=O)[O-])c2)nnc1-c1ccc(Cl)cc1`, for which the Inhibition with Plasmodium falciparum [1] worked out at 88%; in the experiment on Plasmodium falciparum [2], 29%; in the experiment on HepG2 it was 18%.

Take `Cn1cncc1C(=O)Nc1cccc(-c2cccc(-c3nc4cc(F)ccc4[nH]3)c2)c1`: the Inhibition turned out to be 100% in the experiment with Plasmodium falciparum [1], 45% with Plasmodium falciparum [2] and 16% in the experiment with HepG2.

Source of the values: ChEMBL document CHEMBL1157539, “Thousands of chemical starting points for antimalarial lead identification” (Nature, 2010).
